Source: PubChem BioAssay (NCATS)
Records with an inconclusive call do not appear. Calls of active or inactive are those of the source. Unless noted, calls follow the shape of the dose curve; as a rule, active = well fitted curve in either direction with a large enough effect (not every such curve was filed as active); inconclusive = small, poorly fitted or top-dose-only effect, or another doubt; inactive = flat fitted curve, though single readings scatter.

Key:
[1] = AP1 Signaling Pathway (AID 357); settings: ME-180 AP-1-bla reporter, EGF-induced, beta-lactamase ratio, 5 h; at 17.2 µM (top of the series) unless noted;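 also: ME-180 reporter cells stimulated with EGF at its EC50 level; % is scaled to controls: 0 for no effect and ±100 for the full control effect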
Procedure, shortened: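 In this screen, ME-180 cells in Opti-MEM with 0.5% dialyzed FBS received EC50 EGF and compound titrations for 5 h. AP-1 reporter beta-lactamase was detected via CCF4 ratio, giving AC50 for positive and negative modulators.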

[2] = NFAT Signaling Pathway (AID 444); settings: Jurkat NFAT-bla M1, carbachol, beta-lactamase ratio, 5 h; at 17.2 µM (top of the series) unless noted;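 also: carbachol stimulus at about its EC50 of 1 µM final; % is scaled to controls: 0 for no effect and ±100 for the full control effect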
Procedure, shortened: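 Read-out: CCF4 FRET ratio (460 nm/530 nm) after 1 h RT dye loading, used for %activity and AC50 from titration series. Cells: Jurkat NFAT-β-lactamase/M1 line, treated with compound plus 1 uM carbachol for 5 h, 37 °C.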

[3] = Stat Signaling Pathway (AID 446); settings: ME-180 (cervical carcinoma) SIE beta-lactamase reporter, IL-6 stimulated, 5 h; at 17.2 µM (top of the series) unless noted;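 also: ME-180 cervical cancer cells given 40 pM IL-6 alongside compound; SIE-controlled beta-lactamase reporter measured as 460/530 nm FRET emission ratio; % is scaled to controls: 0 for no effect and ±100 for the full control effect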
Procedure, shortened: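 Emission at 460 and 530 nm (excitation 405 nm) reports SIE-controlled beta-lactamase in ME-180 cells. Cells received compound with 40 pM IL-6 for 5 hrs at 37 C; data scaled between 300 pM IL-6 and 125 nM JAK-inhibitor controls.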

[4] = biological target: Glucocorticoid receptor (Homo sapiens) (UniProt P04150); assay: GR-GFP Redistribution (AID 450;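 active = compounds whose dose series gives a full or clear partial fitted curve of increased nuclear translocation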; also: potency is read from the fitted curve at half-maximal effect)
Glucocorticoid receptor (Homo sapiens), sequence (P04150 whole entry, looked up): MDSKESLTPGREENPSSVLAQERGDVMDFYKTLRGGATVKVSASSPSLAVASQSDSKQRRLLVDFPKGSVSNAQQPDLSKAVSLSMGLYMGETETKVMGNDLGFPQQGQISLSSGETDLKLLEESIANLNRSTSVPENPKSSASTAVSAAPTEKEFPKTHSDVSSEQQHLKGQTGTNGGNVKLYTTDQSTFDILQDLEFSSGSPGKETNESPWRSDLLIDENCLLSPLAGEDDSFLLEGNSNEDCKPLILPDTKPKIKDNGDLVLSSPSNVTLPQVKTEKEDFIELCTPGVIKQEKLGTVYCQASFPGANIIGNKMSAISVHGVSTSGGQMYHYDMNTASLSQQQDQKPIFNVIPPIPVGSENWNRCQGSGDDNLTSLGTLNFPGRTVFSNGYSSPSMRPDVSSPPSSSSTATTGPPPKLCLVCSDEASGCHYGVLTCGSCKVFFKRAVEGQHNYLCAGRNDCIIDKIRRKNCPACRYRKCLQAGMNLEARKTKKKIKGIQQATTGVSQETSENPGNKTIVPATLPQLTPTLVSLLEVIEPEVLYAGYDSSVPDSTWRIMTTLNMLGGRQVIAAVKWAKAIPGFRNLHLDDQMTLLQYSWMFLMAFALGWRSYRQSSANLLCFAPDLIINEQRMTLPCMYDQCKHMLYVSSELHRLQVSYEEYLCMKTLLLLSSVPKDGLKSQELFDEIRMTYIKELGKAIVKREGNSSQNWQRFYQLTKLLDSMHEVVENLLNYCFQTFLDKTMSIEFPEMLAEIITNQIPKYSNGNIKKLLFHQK

COc1cc(C)nc(Oc2ccc(OCCOc3ccc(C)cc3)nn2)n1
inactive: activity change, negative = inhibition [1] -8.32% | activity change, negative = inhibition [2] 5.08% | activity, negative = inhibition [3] -5.96% | Potency [4] > 20.6 µM

CCc1nc2n[nH]c(N)c2c2c1CSC(C)(C)C2
inactive: activity change, negative = inhibition [1] 1.67% | activity change, negative = inhibition [2] 14.6% | activity, negative = inhibition [3] -13.2% | Potency [4] > 20.6 µM

CC1N(O)C(c2ccc(Cl)cc2Cl)N(O)C1(C)C (stereo not given)
inactive: activity change, negative = inhibition [1] -0.0716% | activity change, negative = inhibition [2] -14.6% | activity, negative = inhibition [3] 2.16% | Potency [4] > 20.6 µM

COCc1n[nH]c(=S)n1-c1cccc2ccccc12
inactive: activity change, negative = inhibition [1] -1.13% | activity change, negative = inhibition [2] 1.36% | activity, negative = inhibition [3] 0.355% | Potency [4] > 20.6 µM

COC(=O)c1ccc(C2/C(=C(/O)c3ccc(OC)cc3)C(=O)C(=O)N2Cc2ccco2)cc1 (stereo not given)
inactive: activity change, negative = inhibition [1] -4.01% | activity change, negative = inhibition [2] -12% | activity, negative = inhibition [3] -22.4% | Potency [4] > 20.6 µM

CCOc1ccc(N=C2C(=O)N(CN3CCOCC3)c3ccccc32)cc1
inactive: activity change, negative = inhibition [1] 2.27% | activity change, negative = inhibition [2] 6.57% | activity, negative = inhibition [3] -3% | Potency [4] > 20.6 µM

Cc1cc(OCC(=O)Nc2ccc3oc(-c4ccncc4)nc3c2)ccc1Cl
inactive: activity change, negative = inhibition [1] -4.67% | activity change, negative = inhibition [2] 16.6% | activity, negative = inhibition [3] 3.21% | Potency [4] > 20.6 µM

CN1C(=O)NC(c2ccccc2)C2=C1CN(Cc1ccccc1)C2=O (stereo not given)
inactive: activity change, negative = inhibition [1] -1.08% | activity change, negative = inhibition [2] 1.92% | activity, negative = inhibition [3] -9.01% | Potency [4] > 20.6 µM

Nc1ccc2oc(-c3ccccc3Cl)nc2c1
inactive: activity change, negative = inhibition [1] -0.869% | activity change, negative = inhibition [2] 15.3% | activity, negative = inhibition [3] 2.57% | Potency [4] > 20.6 µM

CC(=O)N(Cc1ccccc1)c1ccc(C(=O)O)cc1
inactive: activity change, negative = inhibition [1] 1.39% | activity change, negative = inhibition [2] -12.1% | activity, negative = inhibition [3] 13.1% | Potency [4] > 20.6 µM

Cc1cc(NCC2CCCO2)n2c(nc3ccccc32)c1C#N (stereo not given)
inactive: activity change, negative = inhibition [1] -1.4% | activity change, negative = inhibition [2] -16.9% | activity, negative = inhibition [3] -2.4% | Potency [4] > 20.6 µM

CCc1nc(NCCN2CCOCC2)c(C#N)c2c1CCCC2
inactive: activity change, negative = inhibition [1] -11.1% | activity change, negative = inhibition [2] -20.4% | activity, negative = inhibition [3] 6.43% | Potency [4] > 20.6 µM

CCOCc1nc(N)[nH]c(=O)c1Cc1ccc(OC(C)C)cc1
inactive: activity change, negative = inhibition [1] 1.48% | activity change, negative = inhibition [2] 13.9% | activity, negative = inhibition [3] 9.73% | Potency [4] > 20.6 µM

COC(=O)/C=c1/s/c(=C(/C#N)C(=O)N2CCCCC2)n(-c2ccccc2)c1=O
inactive: activity change, negative = inhibition [1] 26% | activity change, negative = inhibition [2] -25.6% | activity, negative = inhibition [3] -5.91% | Potency [4] > 20.6 µM

Cc1cc(C)c(NC(=O)OCCN2CCOCC2)c(C)c1
inactive: activity change, negative = inhibition [1] 4.21% | activity change, negative = inhibition [2] -5.81% | activity, negative = inhibition [3] 5.25% | Potency [4] > 20.6 µM

CC(C)(C)c1ccc(C(=O)C=[N+]=[N-])cc1
inactive: activity change, negative = inhibition [1] 0.479% | activity change, negative = inhibition [2] 1.56% | activity, negative = inhibition [3] 4.94% | Potency [4] > 20.6 µM

CC(C)c1[nH]c(=O)c(C#N)c2c1CSC(C)(C)C2
inactive: activity change, negative = inhibition [1] -3.98% | activity change, negative = inhibition [2] -5.85% | activity, negative = inhibition [3] 4.25% | Potency [4] > 20.6 µM

O=C(O)C1CC(=O)n2c(nc3ccccc32)S1 (stereo not given)
inactive: activity change, negative = inhibition [1] -9.56% | activity change, negative = inhibition [2] -10.4% | activity, negative = inhibition [3] 6.25% | Potency [4] > 20.6 µM

Cc1cc(=O)oc(C)c1C(=O)N1CCN(C)CC1
inactive: activity change, negative = inhibition [1] 5.91% | activity change, negative = inhibition [2] 17.3% | activity, negative = inhibition [3] 5.89% | Potency [4] > 20.6 µM

COC(=O)c1cc(Br)c(=O)n(Cc2ccco2)c1
inactive: activity change, negative = inhibition [1] 10.7% | activity change, negative = inhibition [2] -14.5% | activity, negative = inhibition [3] -3.41% | Potency [4] > 20.6 µM
